# A number with no mark means an inactive call. The source made the active and inactive calls. Cut-off read from the data, not from the text of the source: active = inhibition above about 42%; inactive = the rest.
# Target: Nuclear receptor subfamily 5 group A member 2 (Homo sapiens) (UniProt O00482)
# Experiment: NR5A2 activity suppression in reporter cells – cell-based, luminescence, confirmation (AID 651613);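 note: HEK293T cells co-transfected with LRH-1 and StAR promoter luciferase reporter; 0% = vehicle wells and 100% = parental cells lacking receptor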
# Settings: cell-based LRH-1 luciferase reporter, inverse agonism; at 3.6 µM; active compounds read high
# Sequence of Nuclear receptor subfamily 5 group A member 2 (Homo sapiens) (O00482 whole entry, looked up): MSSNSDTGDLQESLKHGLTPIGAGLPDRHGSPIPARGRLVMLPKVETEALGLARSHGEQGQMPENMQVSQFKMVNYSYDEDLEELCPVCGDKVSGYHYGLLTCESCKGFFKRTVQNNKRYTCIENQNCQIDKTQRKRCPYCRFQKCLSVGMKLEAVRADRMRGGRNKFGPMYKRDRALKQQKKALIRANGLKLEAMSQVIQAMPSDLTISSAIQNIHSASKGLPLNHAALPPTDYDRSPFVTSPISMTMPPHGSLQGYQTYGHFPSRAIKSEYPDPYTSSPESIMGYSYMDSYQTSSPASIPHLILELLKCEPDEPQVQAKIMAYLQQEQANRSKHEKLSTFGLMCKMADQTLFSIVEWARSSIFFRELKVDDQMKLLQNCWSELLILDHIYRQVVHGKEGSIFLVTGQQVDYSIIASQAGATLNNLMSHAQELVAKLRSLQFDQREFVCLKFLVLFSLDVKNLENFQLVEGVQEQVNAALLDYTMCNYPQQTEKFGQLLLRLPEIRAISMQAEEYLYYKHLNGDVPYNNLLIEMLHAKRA
row,Compound,inhibition
1,CN(C)c1ccc(CNc2ncnc3sccc23)cc1,71% (active)
2,COc1ccc(S(=O)(=O)Nc2cc3c4c(oc3c3ccccc23)CCCC4=O)cc1,69.6% (active)
3,CC(/C=C(\NC(=O)c1ccccc1)C(=O)N=Nc1c(O)[nH]c2ccc(C)cc12)=C\c1ccccc1,31.7%
4,O=c1[nH]c2cc3ccccc3cc2nc1-c1nnnn1C1CCCC1,33.4%
5,O=C(NNc1c(F)c(F)cc(F)c1F)C1CCN(S(=O)(=O)c2ccccc2F)CC1,8.61%
6,CC(C)C(=O)Nc1ccc(C(=O)CN2C(=O)NC3(CCOc4ccccc43)C2=O)cc1 (stereo not given),37.1%
7,Cc1ccccc1OCC(=O)N/N=C/c1ccc([N+](=O)[O-])o1,57.5% (active)
8,O=C(Nc1ccc2c(c1)CCCN2C(=O)c1ccco1)c1cc([N+](=O)[O-])ccc1Cl,39.3%
9,O=C(Nc1ccc(S(=O)(=O)N2CCCC2)cc1)c1ccc([N+](=O)[O-])o1,58.8% (active)
10,COc1cccc(-c2cnc3c(NC=O)cc(-c4ccc(S(C)(=O)=O)cc4)cn23)c1,61.5% (active)
11,O=C(c1ccccc1Br)N1CCN(c2ccc([N+](=O)[O-])c(N3CCOCC3)c2)CC1,42% (active)
12,C#CCN(C[C@@H]1[C@@H](OC(=O)NCc2ccc(OC)c(OC)c2)[C@@H](OC(=O)NCc2ccc(OC)c(OC)c2)CN(C(=O)OC(C)C)N1C(=O)OC(C)C)S(=O)(=O)c1ccc(C)cc1,35.2%
13,COCCNc1ncnc2c1ncn2[C@H]1CN(CCc2ccccc2)C[C@@H](CO)O1,28.4%
14,CC(=O)N1CCN(c2cc(N3CCCC3)c(F)cc2[N+](=O)[O-])CC1,57.4% (active)
15,NC(=S)NNc1cc(Cl)cc(Cl)c1,50.1% (active)
16,COc1ccc(-c2ccc(C(=O)NCc3ccncc3)c3occc23)c(C)c1,69.7% (active)
17,CCOC(=O)c1cc(C#N)c(N2CCCCC2)nc1-c1ccccc1,53.8% (active)
18,CCCc1cc(=O)oc2cc(OCC(=O)NCCc3ccc(S(N)(=O)=O)cc3)ccc12,50.9% (active)

row,Compound,inhibition
1,CC(=O)Nc1ccc(NC(=O)CSc2nnc(COc3ccccc3C)n2CC2CCCO2)cc1 (stereo not given),64.6% (active)
2,CCCCSc1nc(SCC(=O)NCc2ccco2)c2c3c(sc2n1)COC(C)(CC)C3 (stereo not given),53.8% (active)
3,COC(=O)c1ccc(NC(=O)CSc2nnc(C)n2CC2CCCO2)cc1 (stereo not given),50.5% (active)
4,O=C(COC(=O)CCN1C(=O)C2CC=CCC2C1=O)NCCc1ccc(F)cc1 (stereo not given),63.2% (active)
5,COc1ccc(C(=O)Nc2cnccn2)cc1[N+](=O)[O-],35.3%
6,COc1ccc(CCNC(=O)CN2C(=O)C3(OCCCO3)c3ccccc32)cc1OC,45.7% (active)
7,CCn1c2ccccc2c2cc(C3C(C#N)=C(N)Oc4n[nH]c(COC)c43)ccc21 (stereo not given),50.8% (active)
8,CCN(CC)c1nc(C)c(C(C)=O)cc1C#N,32.7%
9,CC1(C)CC(=O)C=C(c2ccc3c(c2)OCO3)C1,40.6%
10,CCOc1ccc(CCNC(=O)COC(=O)c2nc(Cl)ccc2Cl)cc1OCC,39.2%
11,O=C(NCc1ccco1)c1nn(-c2ccccc2)c(=O)c2ccccc12,57% (active)
12,COc1ccccc1-c1cc(NC=O)c2ncc(-c3ccc(S(C)(=O)=O)cc3)n2c1,42.8% (active)
13,COc1ccccc1NC(=O)c1ccc(NC(=O)COC(=O)C(C)C)cc1,62.7% (active)
14,O=C(OCC(=O)N1CCN(c2ccccc2)CC1)c1ccc2ccccc2n1,33%
15,CC(=O)Nc1cccc(C(=O)OCC(=O)N2CCN(C(=O)COC(=O)c3cccc(NC(C)=O)c3)CC2)c1,55.5% (active)
16,Cc1ccsc1CNc1ncnc2ccc(-c3c(C)noc3C)cc12,37.9%
17,CCOc1ccc(OCCN2C(=O)NC(Cc3c[nH]c4ccccc34)C2=O)cc1 (stereo not given),54.9% (active)

# Source: PubChem BioAssay
